# Results taken from PubChem BioAssay (NCATS).
# “And” between values parts separate entries of the source, which are not always exact repeats. Equal values may be shown once. Records with an inconclusive call do not appear. The source made the active and inactive calls. Calls follow the shape of the dose curve; as a rule, active = well fitted inhibition curve with a large enough effect; inconclusive = small, poorly fitted or top-dose-only effect; inactive = flat fitted curve, though single readings scatter.
# Assay: P-glycoprotein substrates identified in KB-8-5-11 adenocarcinoma cell line, qHTS therapeutic library screen (AID 1346987); also: nearly all actives have a fitted effect of over 65% in size
# Conditions: KB-8-5-11 (P-gp overexpressing) viability, CellTiter-Glo, 72 h; series mostly up to 44.5 µM; activity change, negative = cytotoxicity: at the top concentration
# In short: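 P-gp-mediated resistance screen: KB-8-5-11 cells treated 72 h with compounds in dose-response. CellTiter-Glo viability.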
# % is scaled to controls: 0 for no effect and ±100 for the full control effect; potency is read from the fitted curve at half-maximal effect.
SMILES,outcome,"activity change, negative = cytotoxicity",Potency
C=C1CCC2C(C)(C(=O)OC)CCCC2(C)C1CCC(C)CC(=O)O (stereo not drawn),inactive,–,–
C[C@]1(CO)CCC[C@]2(C)C3=C(CCC12)COC3 (stereo partly drawn),inactive,–,–
COc1ccc(/C=C/C(=O)O[C@H]2[C@H](O[C@H]3[C@@H]4C=CO[C@@H](O[C@@H]5O[C@H](CO)[C@@H](O)[C@H](O)[C@H]5O)[C@@H]4[C@@]4(CO)O[C@@H]34)O[C@@H](C)[C@H](O)[C@H]2OC(C)=O)cc1,inactive [at 17.3 µM],–,–
CC(C)(O)/C=C/C1=CC(=O)[C@@](C)(O)C[C@H]1O,–,7.04% (inactive),–
O=C(O)c1ccccc1NC(=O)N1CCC(c2ccccc2C(F)(F)F)CC1,–,-11.2% (inactive),–
C[C@@H]1C[C@@H]([C@@H](O)C(C)(C)O)O[C@H]2C[C@@]3(C)C(=C12)C[C@H](O)[C@H]1[C@@]2(C)CCC(=O)C(C)(C)C2CC[C@@]13C (stereo partly drawn),–,-6.6% [at 17.3 µM] (inactive),–
COc1cc(O)cc(C)c1C(=O)O[C@H]1[C@@H](OC(C)=O)[C@H](n2ccc(=O)[nH]c2=O)O[C@@H]1CO,inactive [at 17.3 µM],–,–
C=C(C(=O)OC)C1C(O)CC2(C)C(O)CCC(=O)C2C1O (stereo not drawn),–,0.374% (inactive),–
CC(C)CCC(=O)CC1c2ccccc2C(=O)N1c1ccc2ccc(Cl)nc2n1 (stereo not drawn),–,-18.4% (inactive),–
CCN(Cc1cccnc1)C(=O)CN(c1ccc(OC)nc1)S(=O)(=O)c1ccccc1C,–,-2.79% (inactive),–
COc1ccc([C@@]2(O)c3c(ccc4c3OC(C)(CCC=C(C)C)C=C4)NC(=O)[C@@H]2OC)cc1 (stereo partly drawn),–,0.889% [at 17.3 µM] (inactive),–
CNS(=O)(=O)c1ccccc1Nc1nc(Nc2ccc(N3CCN(C)CC3)cc2OC)ncc1Cl,–,–,651 nM (active)
CC1=CC(=O)CC(C)(C)C1/C=C/C(C)O[C@@H]1O[C@H](CO)[C@@H](O)[C@H](O)[C@H]1O[C@@H]1OC[C@](O)(CO)[C@H]1O (stereo partly drawn),–,2.75% [at 17.3 µM] (inactive),–
C/C1=C\C[C@]2(C)C(=O)C(O)=C([C@H](C)CO)[C@H]2C/C=C(\C)[C@@H](O)CC/C(C)=C/CC1,–,-7.2% (inactive),–
C/C=C/C=C/C(=O)N1CC[C@]23c4ccccc4N[C@H]4N(C)c5cccc6c5[C@@]42CCN([C@H]6C2OC2(C)C)[C@H]13 (stereo partly drawn),inactive [at 17.3 µM],–,–
N#Cc1ccc(-c2cnc3[nH]cc(NC(=O)c4cccnc4)c3c2)cc1,–,-3.38% (inactive),–
Cc1cc(C)cc(C(=O)NOCCCCCC(=O)NO)c1,–,–,1300 nM (active)
COc1c/c(=C2\C=c3ccccc3=N2)[nH]/c1=C\c1[nH]c(C)cc1C,–,–,1160 nM (active)
Cc1csc(NC(=O)c2ccc(COc3cccc(Cl)c3)o2)n1,–,-23% (inactive),–
CC1(C)CCC(C)(C)c2cc(C3(c4ccc(C(=O)O)cc4)OCCO3)ccc21,–,9.62% (inactive),–
COc1ccc(F)cc1-c1cc(NC(=O)[C@@H]2CCCNC2)ncc1Cl,–,–,326 nM (active)
CC(=O)C1=C(C)N(c2cccc(C(F)(F)F)c2)C(=O)N[C@H]1c1ccc(C#N)nc1,–,-2.98% [at 9.29 µM] (inactive),–
COc1cc2ncnc(Nc3ccc(O)cc3)c2cc1OC,inactive,–,–
CC(C)(O)C1CCC(C)(C2CCC3(C)C4CCC5C(C)(C(=O)OC6OC(CO)C(O)C(O)C6O)C(O)CC(O)C56CC46CCC23C)O1 (stereo not drawn),–,-0.552% [at 17.3 µM] (inactive),–
C[C@@H]1O[C@@H](O[C@H]2[C@H](OC(=O)[C@]34CCC(C)(C)C[C@H]3C3=CCC5[C@@]6(C)CC[C@H](O[C@@H]7O[C@H](C(=O)O)[C@@H](O)[C@H](O)[C@H]7O[C@@H]7O[C@H](CO)[C@H](O)[C@H](O)[C@H]7O)[C@@](C)(C=O)C6CC[C@@]5(C)[C@]3(C)C[C@H]4O)O[C@H](C)[C@H](O[C@@H]3O[C@H](C)[C@H](O)[C@H](O)[C@H]3O)[C@@H]2O)[C@H](O)[C@H](O)[C@H]1O[C@@H]1OC[C@@H](O)[C@H](O[C@@H]2O[C@H](CO)[C@@H](O)[C@H](O)[C@H]2O)[C@H]1O (stereo partly drawn),inactive [at 5.11 µM],–,–
CN1CCN(c2ccc(C(=O)Nc3n[nH]c4ccc(Cc5cc(F)cc(F)c5)cc34)c(NC3CCOCC3)c2)CC1,–,–,16.4 µM (active) and 13 µM (active)
C[C@@H]1O[C@@H](O[C@H]2[C@H](O)[C@@H](C(=O)O)O[C@@H](O[C@H]3CC[C@@]4(C)C(CC[C@]5(C)C4CC=C4C6CC(C)(C)CC[C@]6(C(=O)O)CC[C@]45C)C3(C)C)[C@@H]2O[C@@H]2OC[C@@H](O)[C@H](O)[C@H]2O)[C@H](O)[C@H](O)[C@H]1O (stereo partly drawn),inactive [at 9.29 µM],–,–
CC1CCC2(OC1)OC1CC3C4CC=C5CC(O)CC(O[C@@H]6OC[C@@H](O)[C@H](O)[C@H]6O)C5(C)C4CCC3(C)C1(O)C2C (stereo partly drawn),–,3.36% [at 17.3 µM] (inactive),–
